Source: the supplement of paper PMC11732987, “Enantioselective OTUD7B fragment discovery through chemoproteomics screening and high-throughput optimisation” (Communications Chemistry, 2025)

What was measured:
Assay in all cases: log2 ratio of Biotin-Ahx-Ub-VS probe labelling (fragment/DMSO); higher = less target engagement (more negative = stronger competition), active = hit call of the paper (q ≤ 0.05, log2 ratio ≤ -1)
Settings in all cases: compound concentration: 200 uM; treatment time: 3 h
ALG13 = target: T1, ALG13 (UniProt Q9NP73)
T1 sequence (whole entry): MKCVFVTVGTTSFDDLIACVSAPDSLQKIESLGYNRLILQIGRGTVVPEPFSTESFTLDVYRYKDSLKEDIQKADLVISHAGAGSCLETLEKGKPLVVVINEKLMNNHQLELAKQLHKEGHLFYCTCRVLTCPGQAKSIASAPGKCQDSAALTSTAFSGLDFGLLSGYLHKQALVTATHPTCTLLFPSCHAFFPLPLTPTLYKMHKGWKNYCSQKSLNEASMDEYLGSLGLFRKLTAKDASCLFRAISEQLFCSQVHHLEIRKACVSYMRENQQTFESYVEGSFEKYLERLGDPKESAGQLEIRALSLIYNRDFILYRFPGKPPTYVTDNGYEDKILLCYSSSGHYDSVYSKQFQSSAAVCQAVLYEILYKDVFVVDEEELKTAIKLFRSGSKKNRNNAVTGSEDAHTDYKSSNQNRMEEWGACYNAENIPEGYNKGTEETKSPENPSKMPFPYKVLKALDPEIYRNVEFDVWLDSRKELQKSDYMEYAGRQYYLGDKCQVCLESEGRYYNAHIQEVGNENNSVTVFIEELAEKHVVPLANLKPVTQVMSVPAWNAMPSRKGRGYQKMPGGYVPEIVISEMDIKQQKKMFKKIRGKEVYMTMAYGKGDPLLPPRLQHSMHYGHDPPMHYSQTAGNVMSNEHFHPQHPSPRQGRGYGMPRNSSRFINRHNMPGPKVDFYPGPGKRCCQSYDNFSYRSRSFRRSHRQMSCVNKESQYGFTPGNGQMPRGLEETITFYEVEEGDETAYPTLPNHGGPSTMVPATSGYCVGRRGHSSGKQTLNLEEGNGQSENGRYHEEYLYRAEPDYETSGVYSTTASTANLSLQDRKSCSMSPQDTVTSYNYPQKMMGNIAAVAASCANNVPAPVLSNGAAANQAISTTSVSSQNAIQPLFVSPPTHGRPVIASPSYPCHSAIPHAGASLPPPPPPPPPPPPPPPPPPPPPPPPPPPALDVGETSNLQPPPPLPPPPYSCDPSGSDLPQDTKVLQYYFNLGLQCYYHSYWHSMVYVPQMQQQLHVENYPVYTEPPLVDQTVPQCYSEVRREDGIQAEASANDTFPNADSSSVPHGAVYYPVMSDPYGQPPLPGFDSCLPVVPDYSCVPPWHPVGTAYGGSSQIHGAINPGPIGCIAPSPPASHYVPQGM
How it was run: (§1)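 The table lists average log2 ratios of fragment over vehicle, from an unpaired t-test on global-median-normalised Spectronaut label-free quantities. Proteins with ≥2 unique peptides were used. Samples were HEK293T lysate (495 µg) treated in triplicate with fragment at 200 µM or vehicle for 3 h, then with Biotin-Ahx-Ub-VS (0.5 µM final) for 1 h, with labelled DUBs NeutrAvidin-enriched and run by diaPASEF LC-MS/MS.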

ATXN3 = ATXN3 (UniProt P54252)
How it was run: as §1

BAP1 = target: T2, BAP1 (UniProt Q92560)
T2 sequence (whole entry): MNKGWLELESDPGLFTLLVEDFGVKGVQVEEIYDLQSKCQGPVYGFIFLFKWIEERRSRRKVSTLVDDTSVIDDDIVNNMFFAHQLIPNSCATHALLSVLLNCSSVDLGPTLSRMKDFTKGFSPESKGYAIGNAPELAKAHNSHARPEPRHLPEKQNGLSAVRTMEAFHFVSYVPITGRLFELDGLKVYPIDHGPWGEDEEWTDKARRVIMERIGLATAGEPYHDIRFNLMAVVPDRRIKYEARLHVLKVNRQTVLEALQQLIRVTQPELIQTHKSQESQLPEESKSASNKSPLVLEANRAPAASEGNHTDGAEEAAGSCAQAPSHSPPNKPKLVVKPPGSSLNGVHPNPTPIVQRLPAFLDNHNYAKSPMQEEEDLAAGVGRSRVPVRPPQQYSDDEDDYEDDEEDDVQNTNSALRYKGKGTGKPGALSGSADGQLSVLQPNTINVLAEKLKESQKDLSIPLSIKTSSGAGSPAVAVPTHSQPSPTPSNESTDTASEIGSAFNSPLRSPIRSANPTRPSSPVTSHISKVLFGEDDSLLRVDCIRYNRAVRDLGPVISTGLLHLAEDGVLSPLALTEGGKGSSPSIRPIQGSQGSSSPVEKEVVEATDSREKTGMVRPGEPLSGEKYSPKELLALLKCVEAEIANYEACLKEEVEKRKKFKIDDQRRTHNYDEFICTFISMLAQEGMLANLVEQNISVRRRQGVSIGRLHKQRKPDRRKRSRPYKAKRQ
How it was run: as §1

EIF3F = EIF3F (UniProt O00303)
How it was run: as §1

EIF3H = EIF3H (UniProt O15372)
How it was run: as §1

FAM105A = target: T3, FAM105A (UniProt Q9NUU6)
T3 sequence (whole entry): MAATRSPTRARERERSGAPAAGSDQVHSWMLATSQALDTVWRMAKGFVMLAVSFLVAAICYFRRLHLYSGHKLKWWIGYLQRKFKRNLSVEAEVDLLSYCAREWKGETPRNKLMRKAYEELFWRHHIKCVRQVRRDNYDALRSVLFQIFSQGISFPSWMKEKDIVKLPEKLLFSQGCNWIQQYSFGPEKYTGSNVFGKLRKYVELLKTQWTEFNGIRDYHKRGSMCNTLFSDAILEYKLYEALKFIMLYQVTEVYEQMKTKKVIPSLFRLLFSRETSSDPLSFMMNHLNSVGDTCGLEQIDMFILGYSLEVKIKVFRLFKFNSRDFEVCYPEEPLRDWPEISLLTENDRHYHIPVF
How it was run: as §1

OTUB1 = OTUB1 (UniProt Q96FW1)
How it was run: as §1

OTUD4 = target: T4, OTUD4 (UniProt Q01804)
T4 sequence (whole entry): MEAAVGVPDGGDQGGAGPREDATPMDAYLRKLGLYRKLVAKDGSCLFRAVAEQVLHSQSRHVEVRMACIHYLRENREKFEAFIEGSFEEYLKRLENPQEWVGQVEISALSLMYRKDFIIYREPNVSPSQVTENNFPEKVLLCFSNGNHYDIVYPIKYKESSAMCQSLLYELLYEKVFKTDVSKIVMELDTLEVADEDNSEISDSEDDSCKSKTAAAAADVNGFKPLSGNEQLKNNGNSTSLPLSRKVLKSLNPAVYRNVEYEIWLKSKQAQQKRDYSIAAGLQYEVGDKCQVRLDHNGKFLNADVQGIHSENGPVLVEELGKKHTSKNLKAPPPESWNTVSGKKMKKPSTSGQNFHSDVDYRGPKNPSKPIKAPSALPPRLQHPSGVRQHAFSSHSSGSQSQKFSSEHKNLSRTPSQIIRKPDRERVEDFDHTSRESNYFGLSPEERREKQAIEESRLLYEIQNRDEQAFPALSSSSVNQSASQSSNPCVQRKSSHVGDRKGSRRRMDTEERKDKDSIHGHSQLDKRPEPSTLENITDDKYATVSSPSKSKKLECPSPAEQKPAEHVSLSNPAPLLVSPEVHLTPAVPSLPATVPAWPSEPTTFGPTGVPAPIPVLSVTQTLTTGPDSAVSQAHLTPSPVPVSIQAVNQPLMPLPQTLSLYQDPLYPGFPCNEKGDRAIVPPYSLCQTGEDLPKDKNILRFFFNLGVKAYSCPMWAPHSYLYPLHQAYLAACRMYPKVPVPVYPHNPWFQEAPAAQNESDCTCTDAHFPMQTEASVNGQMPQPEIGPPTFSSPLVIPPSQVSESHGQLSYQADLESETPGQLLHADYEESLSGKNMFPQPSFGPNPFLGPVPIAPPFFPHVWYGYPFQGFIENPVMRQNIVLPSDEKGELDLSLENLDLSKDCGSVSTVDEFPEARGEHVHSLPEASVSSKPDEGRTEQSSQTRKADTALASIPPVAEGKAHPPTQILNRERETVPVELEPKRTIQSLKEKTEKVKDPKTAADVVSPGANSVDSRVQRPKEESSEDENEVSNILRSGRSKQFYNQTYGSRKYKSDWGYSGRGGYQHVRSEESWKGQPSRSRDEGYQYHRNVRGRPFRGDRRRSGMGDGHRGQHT
How it was run: as §1

OTUD5 = target: T5, OTUD5 (UniProt Q96G74)
T5 sequence (whole entry): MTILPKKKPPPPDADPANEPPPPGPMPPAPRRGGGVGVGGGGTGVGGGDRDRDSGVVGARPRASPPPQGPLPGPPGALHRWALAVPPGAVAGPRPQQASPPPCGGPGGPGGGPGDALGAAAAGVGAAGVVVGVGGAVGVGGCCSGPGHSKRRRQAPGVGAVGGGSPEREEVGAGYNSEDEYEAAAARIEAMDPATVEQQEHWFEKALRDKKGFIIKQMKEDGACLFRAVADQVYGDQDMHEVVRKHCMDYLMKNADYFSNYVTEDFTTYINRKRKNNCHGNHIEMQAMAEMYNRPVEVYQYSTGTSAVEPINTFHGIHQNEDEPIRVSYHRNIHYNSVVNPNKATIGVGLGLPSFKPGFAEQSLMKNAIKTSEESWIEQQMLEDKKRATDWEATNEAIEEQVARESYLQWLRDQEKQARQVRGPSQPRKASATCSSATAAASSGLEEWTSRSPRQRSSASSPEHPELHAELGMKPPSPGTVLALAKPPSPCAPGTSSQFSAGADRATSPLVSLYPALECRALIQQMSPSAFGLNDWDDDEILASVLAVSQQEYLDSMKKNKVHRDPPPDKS
How it was run: as §1

Measured: log2 ratio of Biotin-Ahx-Ub-VS probe labelling

EIF3H, sequence (O15372 whole entry): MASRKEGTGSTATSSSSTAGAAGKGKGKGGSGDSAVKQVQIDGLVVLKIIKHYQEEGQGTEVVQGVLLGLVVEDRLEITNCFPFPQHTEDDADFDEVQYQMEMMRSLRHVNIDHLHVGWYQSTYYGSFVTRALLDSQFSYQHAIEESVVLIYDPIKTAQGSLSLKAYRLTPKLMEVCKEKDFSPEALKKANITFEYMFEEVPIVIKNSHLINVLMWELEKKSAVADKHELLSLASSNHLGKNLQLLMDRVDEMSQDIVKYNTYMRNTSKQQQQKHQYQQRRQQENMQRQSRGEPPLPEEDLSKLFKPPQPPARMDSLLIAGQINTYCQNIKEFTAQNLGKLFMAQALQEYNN
EIF3F, sequence (O00303 whole entry): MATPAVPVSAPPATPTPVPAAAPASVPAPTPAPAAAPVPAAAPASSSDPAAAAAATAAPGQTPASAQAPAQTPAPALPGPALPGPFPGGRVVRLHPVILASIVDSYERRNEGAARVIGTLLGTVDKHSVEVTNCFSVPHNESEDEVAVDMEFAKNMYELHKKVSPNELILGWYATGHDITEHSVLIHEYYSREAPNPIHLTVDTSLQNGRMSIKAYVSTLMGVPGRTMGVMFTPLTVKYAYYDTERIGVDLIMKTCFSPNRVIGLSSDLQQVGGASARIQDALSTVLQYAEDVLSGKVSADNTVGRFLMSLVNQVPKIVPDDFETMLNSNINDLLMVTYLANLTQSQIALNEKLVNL
OTUB1, sequence (Q96FW1 whole entry): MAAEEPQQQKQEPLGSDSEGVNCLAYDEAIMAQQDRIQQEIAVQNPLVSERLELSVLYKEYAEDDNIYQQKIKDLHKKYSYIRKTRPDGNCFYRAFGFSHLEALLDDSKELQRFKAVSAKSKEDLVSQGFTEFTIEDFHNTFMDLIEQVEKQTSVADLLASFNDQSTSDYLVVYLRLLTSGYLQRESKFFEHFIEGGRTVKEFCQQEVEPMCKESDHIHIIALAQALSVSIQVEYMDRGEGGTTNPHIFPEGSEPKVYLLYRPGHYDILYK
ATXN3, sequence (P54252 whole entry): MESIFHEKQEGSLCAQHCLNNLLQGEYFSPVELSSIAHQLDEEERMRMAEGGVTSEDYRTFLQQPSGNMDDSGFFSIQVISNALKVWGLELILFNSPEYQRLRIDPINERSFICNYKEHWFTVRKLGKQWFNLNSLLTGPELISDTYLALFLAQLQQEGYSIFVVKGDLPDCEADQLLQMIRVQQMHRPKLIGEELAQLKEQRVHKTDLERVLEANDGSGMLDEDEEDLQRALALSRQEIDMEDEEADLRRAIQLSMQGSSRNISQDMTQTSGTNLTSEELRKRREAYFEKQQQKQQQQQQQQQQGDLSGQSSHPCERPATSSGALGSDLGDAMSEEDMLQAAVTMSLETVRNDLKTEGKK

N#Cc1ccc(CNC(=O)CCl)cc1
active: BAP1 -3.38
inactive: ALG13 -0.583 | ATXN3 -0.171 | EIF3F -0.0324 | EIF3H 0.142 | FAM105A -0.00692 | OTUB1 -0.0861 | OTUD4 -0.138 | OTUD5 -0.348
